From the supplement of paper PMC10849652
The full data set covers some 7,900 targets. This sample favours those with a hit. About 0.6% of all pairs of compound and target were hits.

How the values were obtained:
Experiment in all cases: log2 fold change, soluble protein after heating vs DMSO (PISA); higher = thermal stabilisation; K562 cells, 10 uM, 30 min; active = over 0.2 and 3.5 SD of the protein, either way, in both replicates (recomputed)
[1] = compound: CS(=O)(=O)c1ccc(-c2cnc(N)c(C(=O)Nc3ccccc3)n2)cc1
How it was run: (§1)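 K562 cells (2×10^6 cells/mL) were treated with 10 μM compound for 30 min, and aliquots were heated for 3 min over 48°C-58°C. Pooled aliquots were extracted in PBS with 0.5% NP-40 at 4°C, and the supernatant after 21,000xg for 90 min was measured by TMTpro 16plex LC-MS/MS with channel sums equalised. Reported thermal stability, relative to control samples and from duplicates, is a log2 fold change.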

crizotinib = compound: C[C@@H](Oc1cc(-c2cnn(C3CCNCC3)c2)cnc1N)c1c(Cl)ccc(F)c1Cl [crizotinib]
How it was run: as §1

[2] = compound: C[C@@H]1COCCN1C2=NC(=NC(=C2)C3(CC3)S(=O)(=O)C)C4=C5C=CNC5=CC=C4
How it was run: as §1

[3] = compound: C[C@H](C1=CC=C(C=C1)C(=O)NC2=C3C=CNC3=NC=C2)N
How it was run: as §1

duvelisib = compound: C[C@H](Nc1ncnc2nc[nH]c12)c1cc2cccc(Cl)c2c(=O)n1-c1ccccc1 [duvelisib]
How it was run: as §1

gandotinib = compound: Cc1cc(Nc2cc(CN3CCOCC3)c3nc(C)c(Cc4ccc(Cl)cc4F)n3n2)n[nH]1 [gandotinib]
How it was run: as §1

tozasertib = compound: Cc1cc(Nc2cc(N3CCN(C)CC3)nc(Sc3ccc(NC(=O)C4CC4)cc3)n2)n[nH]1 [tozasertib]
How it was run: as §1

[4] = compound: Cc1cc(SCc2sc(-c3ccc(C(F)(F)F)cc3)nc2C)ccc1OCC(=O)O
How it was run: as §1

doramapimod = compound: Cc1ccc(-n2nc(C(C)(C)C)cc2NC(=O)Nc2ccc(OCCN3CCOCC3)c3ccccc23)cc1 [doramapimod]
How it was run: as §1

ispinesib = compound: Cc1ccc(C(=O)N(CCCN)[C@@H](c2nc3cc(Cl)ccc3c(=O)n2Cc2ccccc2)C(C)C)cc1 [ispinesib]
How it was run: as §1

Measured: log2 fold change

KRAS isoform 2 (UniProt P01116)
Sequence of UniProt P01116 (P01116 whole entry, looked up): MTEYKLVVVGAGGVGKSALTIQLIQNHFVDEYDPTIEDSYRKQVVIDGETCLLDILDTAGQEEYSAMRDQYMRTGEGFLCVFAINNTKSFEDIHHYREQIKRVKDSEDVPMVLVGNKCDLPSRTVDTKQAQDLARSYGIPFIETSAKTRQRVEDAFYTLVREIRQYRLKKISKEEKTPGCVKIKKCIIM
inactive: [1] 0.03 | crizotinib 0.024 | [2] -0.016 | [3] 0.019 | duvelisib -0.084 | gandotinib -0.05 | tozasertib -0.079 | [4] -0.018 | doramapimod -0.019 | ispinesib -0.09

MGST3 (UniProt O14880)
inactive: [1] 0.058 | crizotinib 0.119 | [2] -0.013 | [3] -0.075 | duvelisib -0.002 | gandotinib -0.006 | tozasertib -0.018 | [4] -0.054 | doramapimod -0.031 | ispinesib 0.03

MAPKAPK3 (UniProt Q16644)
inactive: [1] -0.033 | crizotinib -0.078 | [2] 0.048 | [3] 0.115 | duvelisib 0.015 | gandotinib -0.043 | tozasertib 0.014 | [4] -0.021 | doramapimod 0.314 | ispinesib -0.111

JMJD6 isoform 3 (UniProt Q6NYC1)
inactive: [1] -0.037 | crizotinib 0.046 | [2] 0.046 | [3] -0.034 | duvelisib 0.002 | gandotinib -0.147 | tozasertib 0.024 | [4] 0.029 | doramapimod 0.005 | ispinesib 0.039

LYPLA2 (UniProt O95372)
Sequence of UniProt O95372 (O95372 whole entry, looked up): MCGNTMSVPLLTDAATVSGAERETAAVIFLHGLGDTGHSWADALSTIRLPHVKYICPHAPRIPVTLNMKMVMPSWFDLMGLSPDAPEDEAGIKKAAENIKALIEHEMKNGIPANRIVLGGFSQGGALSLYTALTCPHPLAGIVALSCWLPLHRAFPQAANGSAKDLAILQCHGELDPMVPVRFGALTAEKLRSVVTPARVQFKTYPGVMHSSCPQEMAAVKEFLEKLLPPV
inactive: [1] -0.028 | crizotinib 0.005 | [2] 0.299 | [3] -0.08 | duvelisib 0.189 | gandotinib -0.094 | tozasertib 0.056 | [4] 0.066 | doramapimod 0.016 | ispinesib 0.172

LEMD2 (UniProt Q8NC56)
inactive: [1] -0.001 | [2] 0.084 | [3] -0.057 | duvelisib -0.016 | gandotinib -0.17 | tozasertib 0.008 | [4] 0.109 | doramapimod 0.079
active: crizotinib -0.286 | ispinesib -0.438

ITIH4 (UniProt Q14624)
inactive: [1] -0.107 | crizotinib -0.102 | [2] 0.129 | [3] -0.005 | duvelisib 0.103 | gandotinib -0.387 | tozasertib -0.033 | [4] -0.031 | doramapimod -0.291 | ispinesib -0.402

MFN1 (UniProt Q8IWA4)
inactive: [1] 0.031 | crizotinib -0.026 | [2] 0.027 | [3] -0.063 | duvelisib 0.037 | gandotinib 0.025 | tozasertib -0.063 | [4] 0.039 | doramapimod 0.02 | ispinesib -0.207

KEL (UniProt P23276)
Sequence of UniProt P23276 (P23276 whole entry, looked up): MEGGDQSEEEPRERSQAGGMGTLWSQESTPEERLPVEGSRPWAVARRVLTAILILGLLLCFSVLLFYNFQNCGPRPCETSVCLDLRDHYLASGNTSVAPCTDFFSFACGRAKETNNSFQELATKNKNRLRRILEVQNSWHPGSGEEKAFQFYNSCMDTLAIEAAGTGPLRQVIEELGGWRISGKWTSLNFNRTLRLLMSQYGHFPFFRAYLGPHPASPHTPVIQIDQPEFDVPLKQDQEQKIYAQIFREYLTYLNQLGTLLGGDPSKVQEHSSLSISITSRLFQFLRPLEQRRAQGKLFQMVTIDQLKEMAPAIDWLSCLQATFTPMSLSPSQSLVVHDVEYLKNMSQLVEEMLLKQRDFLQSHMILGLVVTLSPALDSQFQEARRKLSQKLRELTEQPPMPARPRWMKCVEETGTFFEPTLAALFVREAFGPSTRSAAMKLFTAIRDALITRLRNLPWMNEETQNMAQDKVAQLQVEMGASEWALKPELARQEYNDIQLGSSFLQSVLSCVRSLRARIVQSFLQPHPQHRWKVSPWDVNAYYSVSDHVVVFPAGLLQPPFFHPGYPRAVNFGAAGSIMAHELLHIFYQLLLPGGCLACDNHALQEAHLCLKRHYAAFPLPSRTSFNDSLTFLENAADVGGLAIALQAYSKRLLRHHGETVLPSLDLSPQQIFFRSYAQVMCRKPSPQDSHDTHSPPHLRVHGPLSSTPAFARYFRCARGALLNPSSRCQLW
inactive: [1] 0.002 | crizotinib 0.084 | [2] -0.048 | [3] -0.07 | duvelisib 0.015 | gandotinib -0.341 | tozasertib -0.01 | [4] 0.019 | doramapimod 0.028 | ispinesib 0.047

LTN1 isoform 3 (UniProt O94822)
Sequence of UniProt O94822 (O94822 whole entry, looked up): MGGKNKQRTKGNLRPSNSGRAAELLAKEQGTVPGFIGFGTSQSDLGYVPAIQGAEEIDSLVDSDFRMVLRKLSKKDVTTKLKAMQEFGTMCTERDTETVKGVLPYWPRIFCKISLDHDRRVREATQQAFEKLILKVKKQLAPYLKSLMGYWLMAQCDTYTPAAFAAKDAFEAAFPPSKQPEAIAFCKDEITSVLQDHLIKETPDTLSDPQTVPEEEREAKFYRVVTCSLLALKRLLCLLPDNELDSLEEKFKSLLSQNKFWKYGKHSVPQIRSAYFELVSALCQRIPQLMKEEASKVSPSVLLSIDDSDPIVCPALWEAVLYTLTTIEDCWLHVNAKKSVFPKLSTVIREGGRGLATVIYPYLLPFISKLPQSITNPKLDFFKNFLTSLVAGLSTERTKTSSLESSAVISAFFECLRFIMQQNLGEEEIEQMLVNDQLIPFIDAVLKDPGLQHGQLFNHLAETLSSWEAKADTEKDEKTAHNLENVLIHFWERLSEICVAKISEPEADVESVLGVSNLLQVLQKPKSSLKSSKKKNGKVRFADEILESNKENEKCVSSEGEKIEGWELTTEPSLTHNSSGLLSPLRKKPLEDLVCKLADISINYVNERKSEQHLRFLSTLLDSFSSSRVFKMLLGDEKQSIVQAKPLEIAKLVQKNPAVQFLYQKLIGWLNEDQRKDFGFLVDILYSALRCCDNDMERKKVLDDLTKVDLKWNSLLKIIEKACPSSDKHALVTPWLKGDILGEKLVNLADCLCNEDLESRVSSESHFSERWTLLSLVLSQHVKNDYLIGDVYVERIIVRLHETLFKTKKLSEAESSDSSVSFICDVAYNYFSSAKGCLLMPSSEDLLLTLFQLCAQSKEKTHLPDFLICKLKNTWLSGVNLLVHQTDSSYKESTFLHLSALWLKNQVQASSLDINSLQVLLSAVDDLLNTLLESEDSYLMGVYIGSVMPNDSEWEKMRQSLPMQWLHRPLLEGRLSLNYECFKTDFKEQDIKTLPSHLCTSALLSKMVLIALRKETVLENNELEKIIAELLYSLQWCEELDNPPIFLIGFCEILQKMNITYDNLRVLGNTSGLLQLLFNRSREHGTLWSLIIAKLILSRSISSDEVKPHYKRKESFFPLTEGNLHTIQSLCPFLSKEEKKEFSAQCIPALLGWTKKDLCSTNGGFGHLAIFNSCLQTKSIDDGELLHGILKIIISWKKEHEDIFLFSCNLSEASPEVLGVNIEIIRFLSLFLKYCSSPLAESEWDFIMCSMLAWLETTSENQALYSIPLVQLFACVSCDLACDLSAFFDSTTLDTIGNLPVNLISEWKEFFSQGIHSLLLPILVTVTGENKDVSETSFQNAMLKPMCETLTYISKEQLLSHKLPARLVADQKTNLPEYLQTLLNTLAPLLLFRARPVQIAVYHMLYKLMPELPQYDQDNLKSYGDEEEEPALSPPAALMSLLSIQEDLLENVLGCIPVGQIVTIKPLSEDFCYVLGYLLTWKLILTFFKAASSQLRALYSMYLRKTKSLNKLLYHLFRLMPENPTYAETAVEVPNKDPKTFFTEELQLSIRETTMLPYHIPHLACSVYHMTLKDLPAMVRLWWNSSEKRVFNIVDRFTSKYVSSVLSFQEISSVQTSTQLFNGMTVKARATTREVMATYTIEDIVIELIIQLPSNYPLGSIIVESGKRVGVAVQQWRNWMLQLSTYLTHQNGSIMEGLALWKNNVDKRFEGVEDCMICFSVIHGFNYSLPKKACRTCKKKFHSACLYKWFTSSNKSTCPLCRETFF
inactive: [1] -0.049 | crizotinib -0.136 | [2] -0.077 | [3] 0.128 | duvelisib -0.05 | gandotinib -0.234 | tozasertib 0.012 | [4] 0.11 | doramapimod 0.021 | ispinesib -0.229

MIER1 isoform 12 (UniProt Q8N108)
Sequence of UniProt Q8N108 (Q8N108 whole entry, looked up): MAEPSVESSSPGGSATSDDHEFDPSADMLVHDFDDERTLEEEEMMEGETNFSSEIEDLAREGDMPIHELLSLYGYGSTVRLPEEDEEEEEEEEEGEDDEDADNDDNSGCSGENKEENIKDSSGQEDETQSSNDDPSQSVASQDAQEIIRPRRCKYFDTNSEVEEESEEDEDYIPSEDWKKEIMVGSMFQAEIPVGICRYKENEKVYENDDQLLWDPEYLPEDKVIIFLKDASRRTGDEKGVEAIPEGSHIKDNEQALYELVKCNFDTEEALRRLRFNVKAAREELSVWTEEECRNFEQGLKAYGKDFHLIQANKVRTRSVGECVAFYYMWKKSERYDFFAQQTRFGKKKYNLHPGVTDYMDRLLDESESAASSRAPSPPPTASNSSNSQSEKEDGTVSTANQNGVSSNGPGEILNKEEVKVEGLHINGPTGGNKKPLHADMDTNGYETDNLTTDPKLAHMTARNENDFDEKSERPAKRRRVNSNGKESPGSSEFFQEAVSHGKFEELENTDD
inactive: [1] 0.009 | crizotinib -0.027 | [2] 0.035 | [3] -0.034 | duvelisib -0.012 | gandotinib -0.004 | tozasertib -0.021 | [4] 0.035 | doramapimod 0.026 | ispinesib -0.029

LSR (UniProt Q86X29)
inactive: [1] 0.08 | crizotinib 0.043 | [2] 0.009 | [3] -0.025 | duvelisib 0.061 | gandotinib -0.012 | tozasertib -0.044 | [4] -0.031 | doramapimod 0.04 | ispinesib 0.027

LRBA, A0A494BZW2
inactive: [1] 0.013 | crizotinib -0.053 | [2] 0.114 | [3] 0.104 | duvelisib -0.057 | gandotinib 0.041 | tozasertib -0.055 | [4] -0.004 | doramapimod 0.036 | ispinesib -0.182

LAMP2 (UniProt P13473)
inactive: [1] 0.055 | crizotinib 0.043 | [2] 0.006 | [3] -0.051 | duvelisib 0.072 | gandotinib -0.104 | tozasertib 0.015 | [4] -0.062 | doramapimod -0.039 | ispinesib -0.001

MFSD5 isoform 2 (UniProt Q6N075)
Sequence of UniProt Q6N075 (Q6N075 whole entry, looked up): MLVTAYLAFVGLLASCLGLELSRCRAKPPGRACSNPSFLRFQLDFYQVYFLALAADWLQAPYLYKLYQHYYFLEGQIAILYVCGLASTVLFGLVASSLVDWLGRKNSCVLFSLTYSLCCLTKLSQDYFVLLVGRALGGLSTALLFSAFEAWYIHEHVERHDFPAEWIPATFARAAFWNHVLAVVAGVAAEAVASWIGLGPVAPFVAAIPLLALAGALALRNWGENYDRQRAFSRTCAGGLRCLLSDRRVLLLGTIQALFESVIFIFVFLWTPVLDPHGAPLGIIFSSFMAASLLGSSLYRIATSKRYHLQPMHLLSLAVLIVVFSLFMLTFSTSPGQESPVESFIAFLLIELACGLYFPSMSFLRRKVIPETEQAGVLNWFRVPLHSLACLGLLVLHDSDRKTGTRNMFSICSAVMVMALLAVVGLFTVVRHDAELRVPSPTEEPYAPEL
inactive: [1] 0.069 | crizotinib -0.039 | [2] -0.04 | [3] -0.046 | duvelisib 0.112 | gandotinib -0.045 | tozasertib 0.144 | [4] -0.004 | doramapimod 0.004 | ispinesib 0.051

LMBR1 isoform 3 (UniProt Q8WVP7)
active: gandotinib -0.812
inactive: [1] 0.086 | crizotinib -0.198 | [2] 0.019 | [3] -0.05 | duvelisib 0.095 | tozasertib 0.028 | [4] 0.04 | doramapimod 0.032 | ispinesib -0.477

MFN2 (UniProt O95140)
inactive: [1] 0.028 | crizotinib -0.109 | [2] 0 | [3] 0.022 | duvelisib -0.048 | gandotinib 0.028 | tozasertib -0.013 | [4] 0.041 | doramapimod 0.039 | ispinesib -0.208

MAP1LC3B2 (UniProt A6NCE7)
inactive: [1] 0.035 | crizotinib -0.047 | [2] 0.054 | [3] -0.144 | duvelisib 0.061 | gandotinib -0.012 | tozasertib 0.114 | [4] 0.011 | doramapimod 0.003 | ispinesib 0.02

MFGE8 (UniProt Q08431)
Sequence of UniProt Q08431 (Q08431 whole entry, looked up): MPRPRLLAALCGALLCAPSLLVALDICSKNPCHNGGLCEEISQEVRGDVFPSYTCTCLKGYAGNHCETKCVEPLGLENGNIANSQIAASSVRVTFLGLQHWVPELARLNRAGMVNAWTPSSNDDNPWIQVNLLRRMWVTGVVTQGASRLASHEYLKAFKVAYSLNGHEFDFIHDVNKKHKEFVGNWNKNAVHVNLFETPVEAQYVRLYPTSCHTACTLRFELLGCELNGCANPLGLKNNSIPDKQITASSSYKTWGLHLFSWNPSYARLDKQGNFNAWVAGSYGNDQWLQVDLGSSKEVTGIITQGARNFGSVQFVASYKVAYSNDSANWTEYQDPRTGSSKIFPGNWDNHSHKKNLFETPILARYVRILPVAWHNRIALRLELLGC
inactive: [1] 0.063 | crizotinib 0.04 | [2] -0.129 | [3] 0.087 | duvelisib -0.052 | gandotinib -0.015 | tozasertib 0.085 | [4] 0.057 | doramapimod 0.046 | ispinesib -0.122

KDM5D isoform 3 (UniProt Q9BY66)
inactive: [1] -0.004 | crizotinib 0.038 | [2] -0.005 | [3] -0.054 | duvelisib 0.057 | gandotinib -0.051 | tozasertib 0.212 | [4] 0.125 | doramapimod 0.108 | ispinesib 0

KHDC4 (UniProt Q7Z7F0)
inactive: [1] 0.045 | crizotinib -0.091 | [2] 0 | [3] -0.074 | duvelisib 0.255 | gandotinib -0.052 | tozasertib 0.013 | [4] 0.207 | doramapimod -0.054 | ispinesib 0.027

KIF11 (UniProt P52732)
inactive: [1] 0.034 | crizotinib -0.091 | [2] -0.029 | [3] 0.207 | duvelisib -0.007 | gandotinib -0.018 | tozasertib 0.12 | [4] 0.19 | doramapimod 0.13
active: ispinesib 0.761

KIFBP (UniProt Q96EK5)
inactive: [1] -0.036 | crizotinib -0.025 | [2] 0.079 | [3] 0.08 | duvelisib 0.007 | gandotinib -0.051 | tozasertib 0.065 | [4] 0.085 | doramapimod -0.053 | ispinesib -0.139

MAP2K3 isoform 3 (UniProt P46734)
Sequence of UniProt P46734 (P46734 whole entry, looked up): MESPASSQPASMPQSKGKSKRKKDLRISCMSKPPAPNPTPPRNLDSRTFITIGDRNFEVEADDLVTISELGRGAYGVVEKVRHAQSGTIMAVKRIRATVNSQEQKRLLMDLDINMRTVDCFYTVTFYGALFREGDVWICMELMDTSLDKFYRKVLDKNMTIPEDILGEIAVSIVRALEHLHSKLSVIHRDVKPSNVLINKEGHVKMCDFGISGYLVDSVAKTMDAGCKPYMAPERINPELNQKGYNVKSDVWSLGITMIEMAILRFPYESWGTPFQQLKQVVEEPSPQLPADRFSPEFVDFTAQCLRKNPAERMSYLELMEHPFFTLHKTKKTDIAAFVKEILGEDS
inactive: [1] 0.054 | crizotinib -0.049 | [2] -0.068 | [3] 0.043 | duvelisib 0.091 | gandotinib -0.001 | tozasertib 0.005 | [4] -0.007 | doramapimod 0.012 | ispinesib -0.02

MAP4 (UniProt E7EVA0)
inactive: [1] 0.023 | crizotinib -0.02 | [2] -0.222 | [3] 0.231 | duvelisib -0.084 | gandotinib -0.001 | tozasertib 0.124 | [4] -0.017 | doramapimod 0.136 | ispinesib -0.134

MAGEC2 (UniProt Q9UBF1)
Sequence of UniProt Q9UBF1 (Q9UBF1 whole entry, looked up): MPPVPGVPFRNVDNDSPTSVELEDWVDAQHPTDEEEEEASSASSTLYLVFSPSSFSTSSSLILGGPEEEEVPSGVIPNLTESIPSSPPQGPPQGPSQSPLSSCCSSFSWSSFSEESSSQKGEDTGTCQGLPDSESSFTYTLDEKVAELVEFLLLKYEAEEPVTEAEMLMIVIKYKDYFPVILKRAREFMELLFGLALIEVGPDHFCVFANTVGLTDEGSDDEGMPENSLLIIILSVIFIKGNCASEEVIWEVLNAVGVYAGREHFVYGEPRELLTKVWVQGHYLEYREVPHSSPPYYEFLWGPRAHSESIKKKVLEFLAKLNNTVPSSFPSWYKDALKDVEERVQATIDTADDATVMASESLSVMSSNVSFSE
inactive: [1] 0.008 | crizotinib 0.049 | [2] 0.009 | [3] 0.081 | duvelisib 0.043 | gandotinib 0.055 | tozasertib 0.107 | [4] -0.036 | doramapimod -0.036 | ispinesib -0.012

MAGI1 (UniProt Q96QZ7)
inactive: [1] -0.006 | crizotinib -0.003 | [2] -0.053 | [3] 0.032 | duvelisib -0.013 | gandotinib 0.003 | tozasertib -0.03 | [4] 0.046 | doramapimod 0.024 | ispinesib -0.042

LRPPRC (UniProt P42704)
inactive: [1] 0.025 | crizotinib -0.822 | [2] 0.154 | [3] 0.065 | duvelisib 0.059 | gandotinib -0.175 | tozasertib 0.213 | [4] 0.481 | doramapimod -0.172 | ispinesib -0.416

KPNB1 (UniProt Q14974)
inactive: [1] -0.027 | crizotinib -0.201 | [2] -0.038 | [3] 0.047 | duvelisib -0.045 | gandotinib -0.09 | tozasertib 0.094 | [4] 0.083 | doramapimod 0.026 | ispinesib -0.225

MIEF1 (UniProt L0R8F8)
inactive: [1] -0.023 | crizotinib 0.068 | [2] -0.067 | [3] -0.065 | duvelisib 0.151 | gandotinib -0.062 | tozasertib 0.023 | [4] -0.025 | doramapimod -0.04 | ispinesib -0.03
